# Reference: the supplement of paper PMC7380943
# Structures can show the parent of a compound that is named as a salt.
# System: CLZ3 (HCA2 human fibroblast dual HR-NHEJ reporter)
# Experiment: HR repair efficiency (tdTomato+ cells) relative to control (log10 fold); higher = more homologous recombination
# Conditions: 5 µM; doxycycline 0.5 ug/mL
# 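Also: compound given one day before doxycycline, which switches on I-SceI endonuclease expression to create double-strand breaks within the integrated reporter.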
row,SMILES,HR repair efficiency (log10)
1,CC(=O)O[C@@H]1CC[C@@]2(C)[C@@H](CC[C@]3(C)[C@@H]2C(=O)C=C2[C@@H]4[C@@H](C)[C@H](C)CC[C@]4(C)CC[C@]23C)[C@@]1(C)C(=O)O [3-Acetyl-11-Keto-Beta-Boswellic Acid],-0.0515
2,C[C@@H]1O[C@@H](O[C@H]2[C@H](Oc3c(-c4ccc(O)cc4)oc4cc(O)cc(O)c4c3=O)O[C@H](CO)[C@@H](O)[C@@H]2O)[C@H](O)[C@H](O)[C@H]1O [Kaempferol 3-O-Neohesperidoside],0.307
3,O[C@@H]1[C@@H](O)[C@@H](OC/C=C/c2ccccc2)O[C@H](CO[C@@H]2OC[C@H](O)[C@H](O)[C@H]2O)[C@H]1O [Rosavin],0.148
4,C[C@H]1O[C@H](O[C@@H]2[C@@H](O)[C@H](OCCc3ccc(O)c(O)c3)O[C@H](CO[C@H]3OCC(O)(CO)[C@@H]3O)[C@H]2OC(=O)/C=C/c2ccc(O)c(O)c2)[C@@H](O)[C@@H](O)[C@@H]1O (some centres undefined) [Forsythoside B],0.076
5,COc1cc2oc(=O)ccc2c(OC)c1C[C@@H](O)C(C)(C)O [Toddalolactone],0.018
6,C=C1C[C@@]23CC[C@H]4[C@@](C)(CCC[C@@]4(C)C(=O)O[C@@H]4O[C@H](CO)[C@@H](O)[C@H](O)[C@H]4O)[C@@H]2CC[C@]1(O[C@@H]1O[C@H](CO)[C@@H](O)[C@H](O)[C@H]1O[C@@H]1O[C@H](CO)[C@@H](O)[C@H](O)[C@H]1O)C3 [Stevioside],0.296
7,c1ccc([C@H]2CN3CCSC3=N2)cc1 [Levamisole hydrochloride],-0.0158
8,COC(=O)C1=CO[C@@H](O[C@@H]2O[C@H](CO)[C@@H](O)[C@H](O)[C@H]2O)[C@H]2[C@@H]1[C@H](O)C[C@]2(C)OC(C)=O [8-O-Acetyl Shanzhiside Methyl Ester],-0.109
9,NCCCC(=O)O [γ-Aminobutyric Acid],0.0562
10,CC(C)(O)CCc1c(O)cc(O)c2c(=O)c(O)c(-c3ccc(O)cc3)oc12 [Noricaritin],-0.128
11,O=c1cc(-c2ccc(O)c(O)c2)oc2c([C@@H]3O[C@H](CO)[C@@H](O)[C@H](O)[C@H]3O)c(O)cc(O)c12 [Orientin],0.0493
12,O=c1c(O[C@@H]2O[C@H](CO)[C@H](O)[C@H](O)[C@H]2O)c(-c2ccc(O)c(O)c2)oc2cc(O)cc(O)c12 [Hyperoside],-0.00424
13,CC(C)=CCC/C(C)=C/CC/C(C)=C/CC/C(C)=C/CC/C(C)=C/CC/C(C)=C/CC/C(C)=C/CC/C(C)=C/CC/C(C)=C/CO [Solanesol],-0.0545
14,CC1(C)OC(=O)C=C[C@]2(C)[C@H]3CC[C@@]4(C)[C@H](c5ccoc5)OC(=O)[C@H]5O[C@]54[C@]3(C)C(=O)C[C@@H]12 [Obacunone],0.0481
15,COc1cc(C2Oc3cc([C@H]4Oc5cc(O)cc(O)c5C(=O)[C@@H]4O)ccc3OC2CO)ccc1O (some centres undefined) [Silybin (Silymarin)],0.183
16,C/C=C/C#CC#C[C@@H](O)[C@@H](/C=C/CCCO)O[C@@H]1O[C@H](CO)[C@@H](O)[C@H](O)[C@H]1O [Lobetyolin],0.131
17,O=C(OCC1=C[C@@H](O)[C@@H]2C=CO[C@@H](O[C@@H]3O[C@H](CO)[C@@H](O)[C@H](O)[C@H]3O)[C@H]12)c1ccc(O)cc1 [Agnuside],0.106
18,O=Cc1ccc(CO)o1 [5-Hydroxymethylfurfural],0.0126
19,CC(C)[C@@H]1[C@H]2OC(=O)[C@@H]1[C@@H]1CC[C@@H]3CN(C)[C@H]2[C@@]31C [Dendrobine],0.272
20,COc1cc2ccc(=O)oc2cc1OC [Scoparone],0.0853

row,SMILES,HR repair efficiency (log10)
1,COc1cc2c(cc1O)CC[n+]1cc3c(OC)c(OC)ccc3cc1-2 [Jateorrhizine],-0.189
2,O=c1c(-c2ccc(O)c(O)c2)coc2c([C@@H]3O[C@H](CO)[C@@H](O)[C@H](O)[C@H]3O)c(O)ccc12 [3-Hydroxy Puerarin],-0.112
3,CC(=O)OC1CC23CC(C)(O)C(CCC2C(C)(O)C2C4OC4C(C)(C)C12O)C3O (centres undefined) [Rhodojaponin Ii],-0.000636
4,COc1c(O)cc2c(c1O)[C@@H]1O[C@H](CO)[C@@H](O)[C@H](O)[C@H]1OC2=O [Bergenin],-0.0334
5,O=C(C=Cc1ccc(O)c(O)c1)O[C@H]1[C@H](O)C[C@](O)(C(=O)O)C[C@H]1OC(=O)C=Cc1ccc(O)c(O)c1 [Isochlorogenic acid C],0.0227
6,C[C@H]1O[C@H](OC[C@H]2O[C@@H](Oc3c(-c4ccc(O)cc4)oc4cc(O)cc(O)c4c3=O)[C@H](O)[C@@H](O)[C@@H]2O)[C@@H](O)[C@@H](O)[C@@H]1O [Kaempferol-3-O-Rutinoside],-0.078
7,OC[C@H]1NC[C@H](O)[C@@H](O)[C@@H]1O [1-Deoxynojirimycin],0.0442
8,C[C@H](CCC(=O)O)[C@H]1CC[C@H]2[C@@H]3[C@H](O)C[C@@H]4C[C@H](O)CC[C@]4(C)[C@H]3C[C@H](O)[C@]12C [Cholic acid],-0.0733
9,O=Cc1ccc(O)cc1 [4-Hydroxybenzaldehyde],0.0974
10,"O=C1c2cccc(O)c2C(=O)c2c(O)cccc21 [1,8-Dihydroxyanthraquinone]",-0.106
11,OC[C@H]1O[C@@H](Oc2ccc(O)cc2)[C@H](O)[C@@H](O)[C@@H]1O [Arbutin],0.0689
12,O=c1cc(-c2ccc(O)cc2)oc2c([C@@H]3O[C@H](CO)[C@@H](O)[C@H](O)[C@H]3O)c(O)c([C@@H]3OC[C@H](O)[C@H](O)[C@H]3O)c(O)c12 [Isoschaftoside],0.0575
13,CC1(C)CCC2(C(=O)OC3OC(CO)C(O)C(O)C3O)CCC3(C)C(=CCC4C5(C)CCC(OC6OC(C(=O)O)C(OC7OCC(O)C(OC8OC(CO)C(O)C(O)C8O)C7O)C(O)C6O)C(C)(C)C5CCC43C)C2C1 (centres undefined) [Oleanoside A],0.164
14,CC(C)=CCC[C@](C)(O[C@@H]1O[C@H](CO[C@@H]2OC[C@H](O)[C@H](O)[C@H]2O)[C@@H](O)[C@H](O)[C@H]1O)[C@H]1CC[C@]2(C)[C@@H]1[C@H](O)C[C@@H]1[C@@]3(C)CC[C@H](O[C@@H]4O[C@H](CO)[C@@H](O)[C@H](O)[C@H]4O[C@@H]4O[C@H](CO)[C@@H](O)[C@H](O)[C@H]4O)C(C)(C)[C@@H]3CC[C@]12C [Ginsenoside Rb2],0.096
15,O=C(O)/C=C/C(=O)O [Fumaric Acid],0.136
16,O=C(O)C1=CO[C@@H](O[C@@H]2O[C@H](CO)[C@@H](O)[C@H](O)[C@H]2O)[C@@H]2C(CO)=CC[C@H]12 [Geniposidic acid],-0.00169
17,C=C1C(=O)O[C@@H]2/C=C(\C)CC/C=C(\C)CC[C@@H]12 [Costunolide],0.07
18,C[C@@]12C[C@@]3(O)O[C@@H](O1)[C@]1(COC(=O)c4ccccc4)[C@H]3C[C@@]12O[C@@H]1O[C@H](CO)[C@@H](O)[C@H](O)[C@H]1O [Paeoniflorin],0.213
19,O=C(/C=C/c1ccc(O)c(O)c1)O[C@@H]1C[C@](O)(C(=O)O)C[C@@H](O)[C@H]1O [Chlorogenic Acid],-0.132
